Data: paper PMC7862700, “An all-to-all approach to the identification of sequence-specific readers for epigenetic DNA modifications on cytosine”

Assays:
Test in all cases: DAPPL (digital affinity profiling via proximity ligation, sequencing); 10 mM Tris-HCl pH 7.5, 50 mM NaCl, 1 mM DTT, 4% glycerol, room temperature, 30 min; GST-TFs on glutathione beads, 16-mer random dsDNA library, 0.1% formaldehyde crosslink after washing; high values mean tight binding
Conditions in all cases: protein: recombinant; tags: N-terminal GST; dsDNA, one strand shown
FLI1 = target: T1, FLI1 (Homo sapiens, UniProt Q01543 1-452)
T1 sequence: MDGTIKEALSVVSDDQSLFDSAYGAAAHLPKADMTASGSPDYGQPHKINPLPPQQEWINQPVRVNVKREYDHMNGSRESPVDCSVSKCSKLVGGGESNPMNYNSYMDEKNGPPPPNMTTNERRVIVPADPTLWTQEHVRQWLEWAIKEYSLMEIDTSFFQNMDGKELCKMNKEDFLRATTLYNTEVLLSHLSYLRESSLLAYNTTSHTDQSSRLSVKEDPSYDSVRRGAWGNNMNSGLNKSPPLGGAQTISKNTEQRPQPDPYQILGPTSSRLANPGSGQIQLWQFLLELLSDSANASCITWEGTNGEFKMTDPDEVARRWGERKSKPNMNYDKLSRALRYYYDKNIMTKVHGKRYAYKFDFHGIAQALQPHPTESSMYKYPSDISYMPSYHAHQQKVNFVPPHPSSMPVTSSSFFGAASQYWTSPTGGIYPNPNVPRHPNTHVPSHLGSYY
In short: (§1)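 Yeast served to express human transcription factors as GST fusions, which were then captured on glutathione beads and labelled with DNA barcodes. Pooled with a tag-only sample, they were incubated with 200 nmole of a 16-mer random double-stranded DNA library for 30 min at room temperature in Tris/NaCl/DTT/glycerol buffer, washed, crosslinked with 0.1% formaldehyde, ligated by proximity, amplified by PCR and sequenced. Dividing each hexamer's read frequency for a factor by its frequency for the tag-only sample gives the binding signal.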

ELK1 = target: T2, ELK1 (Homo sapiens, UniProt P19419 1-428)
T2 sequence: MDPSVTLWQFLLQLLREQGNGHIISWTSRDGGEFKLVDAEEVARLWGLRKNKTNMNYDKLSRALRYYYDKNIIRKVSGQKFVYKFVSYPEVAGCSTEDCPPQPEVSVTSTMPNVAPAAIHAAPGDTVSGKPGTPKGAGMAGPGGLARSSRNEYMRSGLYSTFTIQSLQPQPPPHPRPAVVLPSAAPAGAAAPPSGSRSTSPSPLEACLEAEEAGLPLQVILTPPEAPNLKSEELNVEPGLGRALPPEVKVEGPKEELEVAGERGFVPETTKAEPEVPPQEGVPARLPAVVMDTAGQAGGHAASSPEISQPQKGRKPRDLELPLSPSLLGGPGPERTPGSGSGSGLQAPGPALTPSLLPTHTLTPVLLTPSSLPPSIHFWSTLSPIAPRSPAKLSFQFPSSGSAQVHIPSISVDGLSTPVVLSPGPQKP
In short: as §1

GABPA = target: T3, GABPA (Homo sapiens, UniProt Q06546 1-454)
T3 sequence: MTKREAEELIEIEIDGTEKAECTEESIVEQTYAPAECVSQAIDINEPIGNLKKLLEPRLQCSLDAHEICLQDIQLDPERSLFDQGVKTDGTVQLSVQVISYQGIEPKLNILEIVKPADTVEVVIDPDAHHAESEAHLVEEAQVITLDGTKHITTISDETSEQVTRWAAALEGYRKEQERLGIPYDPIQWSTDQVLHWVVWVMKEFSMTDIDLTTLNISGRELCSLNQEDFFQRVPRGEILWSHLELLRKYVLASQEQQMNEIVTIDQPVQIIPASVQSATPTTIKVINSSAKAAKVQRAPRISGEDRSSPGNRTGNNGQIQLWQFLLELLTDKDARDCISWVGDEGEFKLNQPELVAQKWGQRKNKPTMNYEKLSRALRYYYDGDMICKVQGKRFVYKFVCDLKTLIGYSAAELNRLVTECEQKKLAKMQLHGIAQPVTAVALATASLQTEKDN
In short: as §1

ERG = target: T4, ERG (Homo sapiens, UniProt P11308 1-479)
T4 sequence: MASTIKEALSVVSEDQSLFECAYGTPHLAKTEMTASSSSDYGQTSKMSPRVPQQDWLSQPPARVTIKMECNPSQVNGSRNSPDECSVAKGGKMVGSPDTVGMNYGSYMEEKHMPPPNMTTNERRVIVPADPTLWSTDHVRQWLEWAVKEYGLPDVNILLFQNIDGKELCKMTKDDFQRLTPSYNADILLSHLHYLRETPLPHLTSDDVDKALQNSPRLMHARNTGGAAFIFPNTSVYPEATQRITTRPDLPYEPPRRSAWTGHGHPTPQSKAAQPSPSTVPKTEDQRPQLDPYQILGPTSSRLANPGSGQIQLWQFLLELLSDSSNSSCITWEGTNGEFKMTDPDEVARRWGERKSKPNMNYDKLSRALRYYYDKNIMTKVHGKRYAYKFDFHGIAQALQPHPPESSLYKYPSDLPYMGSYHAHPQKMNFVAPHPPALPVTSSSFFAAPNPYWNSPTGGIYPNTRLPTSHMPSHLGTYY
In short: as §1

ELF1 = ELF1 (Homo sapiens, UniProt P32519 1-619)
In short: as §1

EHF = target: T5, EHF (Homo sapiens, UniProt Q9NZC4 1-300)
T5 sequence: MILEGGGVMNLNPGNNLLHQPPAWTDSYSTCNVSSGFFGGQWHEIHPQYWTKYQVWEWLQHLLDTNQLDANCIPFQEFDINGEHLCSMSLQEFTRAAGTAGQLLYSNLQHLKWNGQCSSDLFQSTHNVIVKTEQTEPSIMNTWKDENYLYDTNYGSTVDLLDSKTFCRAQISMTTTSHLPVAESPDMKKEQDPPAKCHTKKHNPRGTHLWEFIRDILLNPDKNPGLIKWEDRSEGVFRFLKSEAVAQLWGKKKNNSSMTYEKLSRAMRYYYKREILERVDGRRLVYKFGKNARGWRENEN
In short: as §1

SPI1 = SPI1 (Homo sapiens, UniProt P17947 1-270)
In short: as §1

SPIB = SPIB (Homo sapiens, UniProt Q01892 1-262)
In short: as §1

ELK3 = target: T6, ELK3 (Homo sapiens, UniProt P41970 1-407)
T6 sequence: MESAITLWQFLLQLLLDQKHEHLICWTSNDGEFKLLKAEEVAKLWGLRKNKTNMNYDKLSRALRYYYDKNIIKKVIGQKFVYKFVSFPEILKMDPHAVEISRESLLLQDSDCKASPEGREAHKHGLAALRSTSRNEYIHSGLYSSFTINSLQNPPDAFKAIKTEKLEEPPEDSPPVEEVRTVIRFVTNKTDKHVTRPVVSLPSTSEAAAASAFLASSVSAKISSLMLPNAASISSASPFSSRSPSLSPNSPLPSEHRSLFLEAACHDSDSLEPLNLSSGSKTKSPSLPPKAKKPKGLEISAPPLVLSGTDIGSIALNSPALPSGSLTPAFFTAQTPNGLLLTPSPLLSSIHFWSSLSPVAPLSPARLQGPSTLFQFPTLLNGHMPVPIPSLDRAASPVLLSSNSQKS
In short: as §1

Sequence of ELF1 (P32519 whole entry): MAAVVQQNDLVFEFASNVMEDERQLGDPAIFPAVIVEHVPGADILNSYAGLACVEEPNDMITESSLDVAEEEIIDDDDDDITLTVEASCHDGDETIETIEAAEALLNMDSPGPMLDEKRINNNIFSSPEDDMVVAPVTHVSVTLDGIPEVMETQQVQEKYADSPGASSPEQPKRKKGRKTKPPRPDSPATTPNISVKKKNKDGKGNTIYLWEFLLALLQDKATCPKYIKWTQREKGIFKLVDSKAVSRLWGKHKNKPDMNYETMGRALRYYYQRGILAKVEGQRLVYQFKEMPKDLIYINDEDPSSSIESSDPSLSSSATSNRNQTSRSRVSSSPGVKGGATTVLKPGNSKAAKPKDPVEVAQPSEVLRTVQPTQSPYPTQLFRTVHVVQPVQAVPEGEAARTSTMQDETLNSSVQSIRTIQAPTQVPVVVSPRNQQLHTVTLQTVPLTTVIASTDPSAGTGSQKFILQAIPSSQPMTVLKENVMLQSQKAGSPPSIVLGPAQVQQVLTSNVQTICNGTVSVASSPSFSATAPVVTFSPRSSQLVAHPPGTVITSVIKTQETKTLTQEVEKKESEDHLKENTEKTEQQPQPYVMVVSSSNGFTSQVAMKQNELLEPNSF
Sequence of SPIB (Q01892 whole entry): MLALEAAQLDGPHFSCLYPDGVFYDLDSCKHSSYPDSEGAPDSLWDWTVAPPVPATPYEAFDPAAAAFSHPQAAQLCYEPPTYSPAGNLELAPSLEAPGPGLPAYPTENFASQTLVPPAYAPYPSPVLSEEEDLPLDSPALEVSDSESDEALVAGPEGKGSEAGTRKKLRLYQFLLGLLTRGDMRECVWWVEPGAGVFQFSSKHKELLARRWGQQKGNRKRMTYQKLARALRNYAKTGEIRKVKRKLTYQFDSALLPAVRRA

## GATGAC
FLI1
  binding signal: 1.58 fold enrichment (6-mer frequency, TF over GST control)
ELK1
  binding signal: 1.51 fold enrichment (6-mer frequency, TF over GST control)
GABPA
  binding signal: 1.62 fold enrichment (6-mer frequency, TF over GST control)
ERG
  binding signal: 1.59 fold enrichment (6-mer frequency, TF over GST control)
ELF1
  binding signal: 1.6 fold enrichment (6-mer frequency, TF over GST control)
EHF
  binding signal: 1.43 fold enrichment (6-mer frequency, TF over GST control)
SPI1
  binding signal: 1.58 fold enrichment (6-mer frequency, TF over GST control)
SPIB
  binding signal: 1.45 fold enrichment (6-mer frequency, TF over GST control)
ELK3
  binding signal: 1.45 fold enrichment (6-mer frequency, TF over GST control)
